Assay outcomes as filed in PubChem.
Sm TGR block = blocks Schistosoma mansoni thioredoxin glutathione reductase | purified TGR, DTNB reduction, TNB absorbance 405 nm | Potency, µM (highest dose often 114 µM), for inactives: top-dose activity change, negative = inhibition, actives largely listed as inhibitors | 3% of 360,000 active; further: nearly all actives have a fitted effect of over 60% in size
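First, TGR (20 nM dispensed) and NADPH were mixed with compound. Second, a 15 min room-temperature incubation followed. Third, further NADPH and then DTNB were added to start the reaction. Finally, TNB absorbance was monitored kinetically.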
AmpC no deterg = blocks E. coli AmpC beta-lactamase in detergent-free assay. P00811. AmpC nitrocefin hydrolysis, absorbance 480 nm, 0.0001% Triton. Potency, µM (series often up to 57.1 µM), inactives show at the top dose activity change, negative = inhibition, most hits filed as inhibitors. 0.52% of 330,000 active. AID 485341;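 further: plate controls were no compound for no effect and no enzyme for full effect; nearly all actives have a fitted effect of over 20% in size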
Target sequence (P00811 whole entry, looked up): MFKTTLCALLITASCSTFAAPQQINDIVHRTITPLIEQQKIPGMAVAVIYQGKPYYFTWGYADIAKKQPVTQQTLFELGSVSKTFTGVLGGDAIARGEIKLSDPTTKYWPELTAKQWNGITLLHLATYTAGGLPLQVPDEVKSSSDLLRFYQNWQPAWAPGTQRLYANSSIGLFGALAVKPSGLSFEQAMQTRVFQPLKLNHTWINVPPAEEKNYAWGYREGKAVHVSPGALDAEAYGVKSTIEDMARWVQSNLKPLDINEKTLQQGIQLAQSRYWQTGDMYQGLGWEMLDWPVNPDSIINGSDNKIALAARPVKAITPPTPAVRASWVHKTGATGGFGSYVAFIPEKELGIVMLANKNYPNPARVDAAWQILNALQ
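20 mM phosphate pH 7.0 + 0.01% (detergent screen) or 0.0001% Triton X-100; 5.3 nM AmpC reagent; cpd preinc 15 min RT; nitrocefin (800 uM stock) to start; A480 q20 s × 4 min; Activity was normalised to no-enzyme and no-compound control wells.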
AmpC inh detg = AmpC beta-lactamase inhibition with detergent present | P00811 | AmpC hydrolysis of nitrocefin, absorbance 480 nm, 0.01% Triton | Potency, µM (titrated, usually from 114 µM), for inactives: top-dose activity change, negative = inhibition, usual class: inhibitors | 0.041% of 370,000 active;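 further: 0% = no-compound wells and -100% = no-enzyme wells; nearly all actives have a fitted effect of over 25% in size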
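AmpC (5.3 nM in the dispensed reagent) in 20 mM phosphate pH 7.0 with 0.01% (detergent screen) or 0.0001% Triton X-100 was preincubated with compounds for 15 min at room temperature. Nitrocefin was then added from an 800 uM solution, and hydrolysis was followed at 480 nm.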
Starred values were filed as active, the others as inactive; ? = inconclusive; / = not tested or not shown; ! = not active in a repeat; [ ] = another dose, or the depositor's remark. Only some compounds are listed: those with a hit (about 3.3% of all), similar ones and a draw of the others. The call rests on the fitted dose curve; in most records, active means well fitted curve in the direction sought with a large enough effect; inconclusive means small, poorly fitted or top-dose-only effect, or another doubt; inactive means no such curve, though single readings can be large; an effect the other way counts as inactive or inconclusive. Unless noted, on the % scale 0 is the no-effect control and ±100 the full control effect; potency means the concentration at half of the fitted maximal effect.

SMILES	Sm TGR block	AmpC no deterg	AmpC inh detg
O=C(COC(=O)CNC(=O)c1ccc2c(c1)OCO2)Nc1ncc(Cl)cc1Cl	-8%	-28%	4%
COc1ccc(OC)c(C(=O)CN2C(=O)N(c3cc(C)cc(C)c3)S(=O)(=O)c3ccccc32)c1	1%	/	-3%
Cc1cccc2c(=O)cc(CSc3ccccc3NC(=O)c3cccc(F)c3)[nH]c12	6%	/	17%
O=C1c2ccc([N+](=O)[O-])cc2NC(c2ccco2)N1/N=C/c1ccco1 (stereo not given)	40µM*	-36%	3%
COc1ccc(CNC(=O)COC(=O)c2cc(-c3cccs3)nc3ccccc23)cc1OC	5%	5%	-5%
COc1ccc2oc(=O)c(/C(N)=N/NC(=O)c3ccncc3)cc2c1	1%	-14%	1%
CCn1cc(C(=O)N[C@@H](C)C(=O)NCCCN2CCOCC2)c(=O)c2cc3c(cc21)OCO3	-3%	-5%	3%
Cc1ccc(CNC(=O)CCS(=O)(=O)c2cc(Br)cc3c2N(C(=O)C2CC2)CC3)o1	28µM*	7%	1%
O=c1cc(CN2CCN(CCO)CC2)c2cc3c(cc2o1)CCC3	3%	-6%	-9%
O=C(C1CCC(C(=O)N2CCc3ccccc32)CC1)N1CCc2ccccc21 (stereo not given)	-6%	-14%	-13%
CCc1cccc2sc(N3CCN(C(=O)c4ccc([N+](=O)[O-])o4)CC3)nc12	-22%	29%	?
CC(C)C(NS(=O)(=O)c1cccs1)C(=O)N1CCC(C(N)=O)CC1 (stereo not given)	-8%	-20%	-1%
CCN(CC)c1nn2c(=O)c(C(=O)NCCc3ccc(C)cc3)cnc2s1	-13%	/	18%
NS(=O)(=O)c1ccc(N=Nc2c(O)c(C(=O)O)cc3ccccc23)cc1	?	22µM*	-10%
CCOC(=O)c1nn(-c2ccccc2F)c(-c2ccccc2)c1C(=O)c1ccccc1	10%	21%	-1%
C=C1c2cccc(O)c2C(=O)C2C(=O)[C@]3(O)C(=O)C(C(N)=O)C(=O)[C@@H](N(C)C)[C@@H]3[C@@H](O)[C@H]12 (stereo not given in full)	/	8.9µM*	/
CC(=O)Oc1ccc(N2C(=O)C3C(C2=O)C(C(=O)c2ccc(Cl)cc2)N2CCCC32)cc1 (stereo not given)	20µM*	-4%	-1%
Cc1cc(C)cc(NC(=O)Cn2c(=O)n(Cc3ccc4c(c3)OCO4)c(=O)c3oc4ccccc4c32)c1	-2%	/	-6%
CC(C)Oc1ccc(CNC(=O)c2ccc(CS(=O)c3cccc(Cl)c3)o2)cc1 (stereo not given)	?	/	-5%
O=C(NNC(=S)Nc1ccc(Br)cc1Cl)c1ccncc1	-21%	-16%	-7%
Cc1cc(=O)oc2c(C)c(OC3CCCCC3=O)ccc12 (stereo not given)	3%	-10%	-9%
O=C(N/N=C/c1cc(Br)c(Br)o1)C(O)c1ccccc1 (stereo not given)	40µM*	-25%	-10%
CCCCN(CC)CCCNC(=O)c1cn(CC(C)C)c(=O)c2c1c1ccccc1n2C	32µM*!	83%	7%
Cc1cc(C(=O)NCCC2=CCCCC2)c(C)o1	22µM*	-29%	?
O=C(Nc1nnc(SCc2ccc(F)cc2)s1)C1Cc2ccccc2CN1C(=O)c1ccco1 (stereo not given)	-34%	-36%	0%
SMILES	Sm TGR block	AmpC no deterg	AmpC inh detg
CCOC(=O)C1CCCCN1S(=O)(=O)c1csc(C(N)=O)c1 (stereo not given)	-11%	/	5%
COc1cc2ncnc(NCc3ccc(C)cc3)c2cc1OC	-3%	83%	-1%
Cc1ccc(Cl)cc1N1CCN(c2nc3ccc(C(=O)c4ccccc4)cc3n3cnnc23)CC1	7%	/	19%
COc1ccc(NC(=S)Nc2cnc3ccccc3c2)c(OC)c1	40µM*	-6%[2.29 µM]	-7%
S=C(NCc1ccncc1)Nc1ccc(Br)cc1Cl	35µM*	2%	-5%
Cc1ccc(Cl)cc1N1CCN(C(=O)COCc2cc(-c3ccc4c(c3)OCO4)on2)CC1	-1%	/	3%
CC(C1CCN(Cc2cn(C)nc2-c2cccc(Cl)c2)CC1)N1CCOCC1 (stereo not given)	17%	7%	-2%
O=C(NC1CCCCC1)C(c1ccncc1)N(Cc1ccc(F)cc1)C(=O)c1ccccn1 (stereo not given)	-36%	70%	-2%
COc1ccc(-n2c3c(cc(-c4nc(-c5ccc(Cl)cc5)cs4)c2=O)C(=O)CC(C)(C)C3)cc1	7%	/	17%
CC(C)(C)OC(=O)N1CSC[C@H]1C(=O)NC[C@H](CC(=O)O)c1ccc(Cl)cc1	3%	2%	-8%
CC(C)(C)CC(=O)NCC(c1ccc2c(c1)OCO2)N1CCOCC1 (stereo not given)	7%	/	4%
C=C1C(=O)O[C@H]2[C@H]1[C@H](OC(=O)CC(=O)O[C@@H]1C[C@@H](C)[C@@H]3C=CC(=O)[C@@]3(C)[C@H]3OC(=O)C(=C)[C@H]13)C[C@@H](C)[C@H]1C=CC(=O)[C@]12C	8.9µM*	99%	-6%
CCCCCC(=O)NNC(=S)NC(=O)c1ccccc1[N+](=O)[O-]	0%	23%	-9%
CC(C)(C)c1ccc(/C([O-])=C(/C(=S)NCc2ccco2)[n+]2ccccc2)cc1	56µM*	5%	-7%
